The values that follow come from PubChem BioAssay AID651814 (National Center for Advancing Translational Sciences (NCATS), 2012).

The structures appear in SMILES notation. Hit rate of the full screen: of about 2,100 compounds, about 590 (28%) were called active. Inconclusive results (about 42%) are left out. Some of the results follow. Unmarked numbers belong to inactive results. Calls follow the shape of the dose curve; as a rule, active = well fitted inhibition curve with a large enough effect; inconclusive = small, poorly fitted or top-dose-only effect; inactive = flat fitted curve, though single readings scatter.
Potency is read from the fitted curve at half-maximal effect.

Chain of DNA dC->dU-editing enzyme APOBEC-3F (Homo sapiens) (Q8IUX4 whole entry, looked up): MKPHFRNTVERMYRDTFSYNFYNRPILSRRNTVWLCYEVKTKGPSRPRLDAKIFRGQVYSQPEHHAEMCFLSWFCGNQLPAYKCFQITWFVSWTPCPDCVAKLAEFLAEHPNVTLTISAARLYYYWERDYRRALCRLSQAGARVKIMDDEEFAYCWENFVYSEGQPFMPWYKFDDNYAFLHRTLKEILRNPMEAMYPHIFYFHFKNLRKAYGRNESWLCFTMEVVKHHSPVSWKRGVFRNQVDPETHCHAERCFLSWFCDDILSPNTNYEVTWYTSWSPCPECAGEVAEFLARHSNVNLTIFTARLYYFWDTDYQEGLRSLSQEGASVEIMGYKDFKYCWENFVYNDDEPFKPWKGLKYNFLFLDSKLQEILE

This assay addresses DNA dC->dU-editing enzyme APOBEC-3F (Homo sapiens) (UniProt Q8IUX4). The assay is described as follows: qHTS for inhibitors of Vif-A3F interactions: Cherry picks. Also: nearly all actives have a fitted effect of over 70% in size.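 As to max response: % of control where 0% means no effect; active compounds raise eYFP fluorescence by blocking Vif-driven A3F loss.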 Particulars: HeLa A3F-eYFP + Vif (tagged APOBEC3F with the HIV-1 protein that degrades it), eYFP fluorescence, 24 h. The gist of the method:
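HeLa cells stably expressing A3F-eYFP plus Vif, cultured overnight, then exposed to compounds at several concentrations for 24 h at 37 deg C. Reduced Vif-driven degradation read as rising eYFP fluorescence (488 nm ex/500-530 nm em) by laser-scanning cytometry; MG132 as positive control.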
As to `N#Cc1c(NC(=O)/C=C/C(=O)O)sc2c1CCN(Cc1ccccc1)C2`, the max response was -10.7%. For `CC(=O)c1cc(NC(=O)c2ccc(Cl)cc2)c(=O)oc1/C=C/N(C)C`, the Potency was 6.27 µM (active). `Cc1cc(N/N=C/c2ccc([N+](=O)[O-])o2)nc2ccccc12`: the Potency was 16.4 µM (active). Same read-out and setting: to `CN(C)c1ccc(C=C2SC(=S)N(Cc3ccco3)C2=O)cc1` belongs 4.98 µM (active). In the case of `Cc1ccc(SC2=C(Sc3ccc(C)cc3)C(=O)c3ccccc3C2=O)cc1`, the Potency is 20.6 µM (active).

Regarding `CC(C)CC(=O)NC(=S)N(Cc1ccccc1)Cc1ccccc1`, the max response was -4.2%. With `COc1cc(/C=C(\C#N)c2nc3ccccc3[nH]2)ccc1OCc1ccccc1F`, the Potency was 18.4 µM (active).

On to `C/C(=N\NC(=O)c1cc(C)nc2ccccc12)c1ccncc1`, for which the max response was -5.92%.

As for `COc1cccc(CNCCSc2nnnn2C)c1OCc1ccc(F)cc1`, the max response was -0.625%. Same read-out and setting: to `Cc1ccc2[nH]c(C(=O)NN=C3CCCCC3)c(-c3ccccc3)c2c1` belongs 0.516%. As for `CCN(CC)c1nc2ccccc2nc1C(C#N)C(=O)NCCc1ccccc1` (configuration not stated), the Potency is 3.66 µM (active).

With `CCN1/C(=C/c2cccc[n+]2C)Sc2ccc(OC)cc21`, the Potency is 18.4 µM (active).

On to `c1cncc(-c2nc(NCc3cccs3)c3ccccc3n2)c1`, for which the max response was -5.9%. Still for that read-out and setting: to `CCN(CC)c1ccc2cc(-c3nc(-c4ccc(Cl)cc4Cl)cs3)c(=O)oc2c1` belongs -3.92%. For `O=C(N/N=C\C=C\c1ccc([N+](=O)[O-])o1)c1cccs1`, the Potency is 12.5 µM (active).

Consider `COc1cccc(Sc2ccccc2/C=N/NC(N)=O)c1`, for which the max response is -25.5%. With `CCCOc1ccc(N)cc1N`, the max response is 4.36%. Same read-out and setting: as for `Cc1noc(C)c1C(=O)OCC(=O)Nc1ccccc1SCC#N`, the figure is -24.1%; as for `Cc1ccc(NC2=C(Cl)C(=O)N(C3CCCCC3)C2=O)cc1`, -3.54%; as for `N#C/C(=C/c1ccc2c(c1)OCO2)C(=O)Nc1ccc(O)cc1`, -28.5%. As to `CN(NC(=O)c1ccccc1)c1nc2ccccc2nc1C(F)(F)F`, the max response was -29.3%. For the compound `CCOc1ccccc1Nc1nnc(-c2cc3cc(OC)ccc3oc2=O)s1`, the Potency was 7.31 µM (active).

`CC(NC1=CC(=O)c2cccnc2C1=O)C(O)c1ccccc1` (configuration not stated): the max response was -27.2%. For `COc1ccc(C(=O)c2sc3nc(C)cc(-c4cccs4)c3c2N)cc1`, the Potency is 18.4 µM (active). Still for that read-out and setting: to `O=C(NCc1ccccc1)c1cccc2c1C(=O)c1ccc(/C=C/c3ccccc3)cc1S2(=O)=O` belongs 16.4 µM (active). On to `Cc1cc(C)cc(NC(=O)/C=C/c2ccc([N+](=O)[O-])s2)c1`, for which the Potency is 10.3 µM (active). For the compound `COc1cc2nc(SCC(=O)NCc3ccco3)n(Cc3ccc(Cl)cc3)c(=O)c2cc1OC`, the Potency was 8.2 µM (active). Take `S=c1[nH]cnc2sc(-c3ccccc3)cc12`: the max response was -2.16%.

In the case of `CC(C)CC[n+]1ccccc1/C=C/c1ccc(N(C)C)cc1`, the Potency is 20.6 µM (active). In the case of `CC(C)COc1ccc(C(=O)N/C(=C/c2cccc([N+](=O)[O-])c2)C(=O)O)cc1`, the max response was -0.401%. In the case of `COc1ccc(OC)c(Nc2nc(-c3ccncc3)nc3ccccc23)c1`, the max response was -10.6%.

Regarding `COc1ccccc1CNC(=O)c1ccc2nc3[nH]c4ccccc4c3nc2c1`, the max response is -25.8%.

Consider `CCOC(=O)C1=C(C)N=c2sc(=Cc3cc(Cl)c(OCC(=O)O)c(Cl)c3)c(=O)n2C1c1cccc(OC)c1` (configuration not stated), for which the Potency is 19.8 µM (active).

Take `COc1ccc(C(=O)Nc2cccc(/C=C/c3nc4ccccc4c(=O)[nH]3)c2)cc1`: the Potency was 12.5 µM (active). Same read-out and setting: to `COc1cccc(/C(O)=C/c2nc3ccc(C(=O)NCCc4ccc(Cl)cc4)cc3[nH]c2=O)c1` belongs 8.2 µM (active). For `Cc1ccc(/C=C/c2ccc(N(C)C)cc2)[n+](C)c1`, the Potency is 8.86 µM (active). On to `CN(C)c1ccc(/C=C2\Oc3ccc(C#Cc4cccc(N)c4)cc3C2=O)cc1`, for which the Potency is 12.5 µM (active). As for `CCOC(=O)COn1c(=O)c(-c2ccc(Br)cc2)[n+]([O-])c2ccccc21`, the max response was 3.1%.

Regarding `Cc1ccc(Cl)cc1NC(=O)Nc1cn(CC(C)C)c(=O)c2ccccc12`, the max response is -13.3%. As to `O=C1[C@@H]2[C@@H](CN3CN(c4ccccc4)N=C(c4ccccc4)[C@@]23c2ccccc2)C(=O)N1c1ccccc1`, the max response is -0.723%.

As for `COC(=O)c1sccc1S(=O)(=O)N(CC(=O)Nc1cc(F)ccc1F)c1ccc(C)c(C)c1`, the max response is 4.72%. On the same count and under the same terms, as for `Cc1nn(-c2ccc(F)cc2)c(Cl)c1/C=C1\C(=O)Nc2ccccc21`, the figure is -19.4%. In the case of `CC1(C)CCN2CCC(C)(C)c3c(O)ccc1c32`, the Potency is 14 µM (active). As to `O=C1OC(/C(=C\Nc2cc(Cl)ccc2O)[N+](=O)[O-])c2ccccc21` (configuration not stated), the max response was -13.5%. With `CCN(CC)c1cc(C)c(/C=C/c2ccnc3ccccc23)cc1C`, the Potency is 13 µM (active). `CC1Cc2cc(S(=O)(=O)CCC(=O)NCc3ccc(Cl)cc3)ccc2N1C(=O)C1CC1` (configuration not stated): the max response is -29.5%. Take `COc1ccc(N=Cc2c(O)c3ccccc3n2C(C)=O)cc1`: the Potency was 20.6 µM (active). `O=C(N/N=C/c1ccc([N+](=O)[O-])o1)c1sc2ccccc2c1Cl`: the Potency was 8.2 µM (active). For the compound `N#C/C(N=Nc1ccccc1O)=N\Nc1ccccc1O`, the Potency was 14.6 µM (active). On the same count and under the same terms, as for `CCOC(=O)C1=C(Cc2ccc(Cl)cc2)C(=O)c2ccccc2C1=O`, the figure is 16.4 µM (active). For `CC(C)NC(=S)N/N=C1\CCCCc2ccccc21`, the max response was 2.14%. In the case of `O=[N+]([O-])c1ccc(N/N=C/c2sc(N3CCOCC3)nc2-c2ccccc2)c(S(=O)(=O)Nc2ccccc2Cl)c1`, the Potency was 9.2 µM (active). Consider `O=c1oc2cc(O)ccc2cc1-c1nc(-c2ccc(Cl)c(Cl)c2)cs1`, for which the Potency is 0.651 µM (active). Same read-out and setting: as for `Cc1ccc(CNC(=O)c2cccc3c2C(=O)c2ccc(N4CCC(C)CC4)cc2S3(=O)=O)cc1`, the figure is 16.4 µM (active). As for `CCC[N+](C)(C)c1ccc(/C=C/c2ccncc2)cc1`, the Potency was 2.31 µM (active).

Regarding `CN(C)c1ccc(/C=C/c2ccnc3cc(Cl)ccc23)cc1`, the Potency is 2.91 µM (active).

On to `CNC(=S)N/N=C(\C)c1ccc(Cl)s1`, for which the max response is -3.1%. As for `Cc1ccc2nc(C)c(C(=O)NN=C3CCCCCC3)n2c1`, the max response is -15.2%.

On to `COc1ccc2oc(=N)c(C(=O)Nc3ccc(F)cc3)cc2c1`, for which the max response is -21%. As for `CCN(CC)CCCNc1ccc2ncn3c4ccc(O)cc4c(=O)c1c23`, the Potency is 8.2 µM (active).

For the compound `CCCCOc1ccc(/C=C/C2=CC(C)(C)NC(=S)N2)cc1OCC`, the max response is -3.97%. On to `CC(C)CN(CC(C)C)S(=O)(=O)c1ccc(C(=O)Nc2sc3c(c2C(N)=O)CCN(C(C)C)C3)cc1`, for which the Potency was 20.6 µM (active). As to `CN(C)c1ccc(/C=C/c2cc[n+](C)cc2)cc1`, the Potency is 15.8 µM (active). As for `COc1cccc(NC(=O)Nc2nc(-c3ccc(OC)c(OC)c3)cs2)c1`, the max response is -25.2%.

Consider `COc1cc(C(=O)NCCOc2cc(C)cc(C)c2)c(Br)c(OC)c1OC`, for which the max response was -22.9%. The same measure, in the same setting: to `NC1=NC(=O)/C(=C/c2cc(Br)c(O)c(Br)c2)S1` belongs -7.06%. For the compound `COc1cc(/C=C2\C(=N)N3N=CSC3=NC2=O)cc(Br)c1OC(=O)c1ccco1`, the max response is 5.77%. Consider `O=C1/C(=C/c2ccc(N3CCCC3)cc2)NC(=S)N1C1CC1`, for which the Potency was 5.17 µM (active). Same read-out and setting: to `CC[n+]1c(C=C2C=C(C)OC(C)=C2)sc2ccccc21` belongs 2.31 µM (active); to `COc1cc(/C=C(/C#N)c2nc3ccccc3[nH]2)ccc1OCC(=O)Nc1ccccc1C(C)C`, 16.4 µM (active); to `N=c1n(CC(=O)c2ccc([N+](=O)[O-])cc2)c2ccccc2n1Cc1ccccc1`, 14.6 µM (active). For the compound `CCN(Cc1ccccc1)c1ccc(/C=C(\C#N)c2ccccn2)cc1`, the max response was -7.46%. For `Cc1ccc(-c2csc(NC3OC(=O)c4ccccc43)n2)cc1` (configuration not stated), the Potency is 14 µM (active). The same measure, in the same setting: to `N#C/C(=C/c1ccc(N2CCCCC2)o1)c1cccc(F)c1` belongs 5.17 µM (active). Take `COc1ccc(-c2nc3c4ccccc4ccn3c2Cc2ccsc2)cc1OC`: the max response was -2.92%. For `CCCCN1C(=O)/C(=C/C=C2\Oc3ccccc3N2CC)SC1=S`, the max response is -1.16%.

Turning to `O=C(O)c1cccc(-c2ccc(/C=N/Nc3ccc([N+](=O)[O-])cc3)o2)c1`, the Potency is 18.4 µM (active).

On to `COCCNC(=S)N/N=C(\C)c1ccccc1O`, for which the max response was 0.575%. As to `O=C(NN(c1ccccc1)c1ccccc1)c1ccc([N+](=O)[O-])o1`, the max response is -20.2%. Turning to `O=Cc1s/c(=N\S(=O)(=O)c2ccccc2)n(CCCCl)c1Cl`, the max response was -29.9%.

Take `Cc1ccc(N=Cc2c(O)n(-c3nccs3)c(=O)c3ccccc23)c(C)c1`: the max response is -4.13%.

For `Cc1ccc(NC(=O)c2ccc(NCC3CCCO3)c([N+](=O)[O-])c2)cc1Cl` (configuration not stated), the Potency is 20.6 µM (active). Regarding `Cc1cccc(C(=O)NC(=S)N2CCc3ccccc3C2)c1`, the max response is 0.715%.

Regarding `Cc1nc2ccc(NC(=O)c3cc(S(=O)(=O)N(C)c4ccccc4)ccc3Cl)cc2s1`, the max response is -11.3%.

For the compound `O=S(=O)(Nc1cccc2ncccc12)c1cccs1`, the max response was -3.96%. As to `Cn1c2ccccc2c2ccc3c(c21)C(=O)C=CC3=O`, the max response is 5.63%. As to `O=S(=O)(Nc1nc2ccccc2nc1N1CCc2ccccc2C1)c1ccc(Br)cc1`, the max response is -17%. Turning to `CCN(Cc1ccccc1)c1ccc(/C=C/c2nccc3ccccc23)cc1`, the Potency was 20.6 µM (active).

Take `O=[N+]([O-])c1ccc(N2CCN(Cc3ccccc3)CC2)c2c1no[n+]2[O-]`: the Potency is 14 µM (active). The same measure, in the same setting: to `CCN(CC)c1ccc2c(c1)oc(=O)c1c(Cl)cc(=O)oc12` belongs 20.6 µM (active); to `N#CC1=C(N)C(C#N)(C#N)[C@H](c2c(F)cccc2F)[C@H]2CC3(CC=C12)OCCO3`, 20.6 µM (active); to `CCN(CC)c1ccc(/C=C/c2ccccn2)cc1`, 5.17 µM (active).
